# Data reported in the supplement of paper PMC8728848.
# The sample as a whole holds a higher share of the strongest signals than the screen did.
# B1: Epa1-NP-mutant-D229G (Candida glabrata), Q6VBJ0 (protein)
# chain: MILNPALFLNKCVCIYTTLILLLLTNGGYATSSNDISLASKDPTTFPLGCSPDITTPKKGLSMELYSYDFRKKGSYPCWDAAYLDPNYPRTGYKSHRLLAKVDGVTGNINFYYHATKGCTPQLGHLPASYNYPKPLTMTNFTMLLYGYFRPKVTGFHTFTISADDLLFVNFGAGNAFDCCRRDSSADHFGNYQAYAIWGSKTAKDELTVHLDAGVYYPIRLFYNNREYGGALSFTFKTESNENTVSDFSEYFFSLDDTEEGCPGLISYDSSCASVKTSKIIGIDYHTETPNENLVPITKTIYHLGIPCTGTTTTPLCGSGFYDPLANKCVTINTSSTSSVTKTTSHTTSKEVSFHSSISSQKTLIPKSIPSPYGPIKSQSIPTEMETSSEISSSEYAFSDVISTPSHSPYTKKHSSLNSSSYTSTVIHSLTSYSISQGIFSTSLSEQNITSKSSTDKFSTATSMSNNITQSSIIISQFSTNNENYTTTSMHTSSDKISTETLNNSISTTTSILFSNSSTILKNNTTIISSDKDTHYHPVNPTIVCSTNKTEIICASITQPSISNSNNHWSSSVLKFNSTTVRSTLPSSAGSNETSINVPFSSSTESNTSTSSTSTSNSKMVRSTLPSSAGSNETSISVPFSSSTESNTSTSSTSTSNSKMVRSTLPSSAGSNETSINVPFSSSTESNTSTSSTSTSNSKTVRSTPFSSAGIIMTSLSQRNNKSASSYASSNSKCYNTADSCRKVHSTPSYLLTSSYTSEGVDYDCSLVSTKLKINDTNCVNNKHTTKSCLKTSVTTTIPTLEIKTARKSSSNTIGLHSYPTSSPNKSISSAPIIGYISSFKTIKTASPSYQTSDLTTITTITSLNNPGSTAVENTHESNDKSRKTSSNDISSKHSVIKETKDAVESSNKSHQTNTLKCSSIIIASSSHNSYESLGGTTLTLTLSKVYSPQNNDTLPFLEISEVNPSRTVLPESSKMMQYLTSTEERNKTARNTIATNIVSISTFHFEGEGNAIRMGYTQLLLMLIGIIVMNIGT
# Experiments:
# Assay in all cases: glycan array binding signal (z-score within array); higher = stronger binding
# Details in all cases: glycan notation: IUPAC condensed, linker removed; mutation: D229G
# [1] = biological target: Gal(b1-4)GlcNAc(b1-3)Gal(b1-4)GlcNAc(b1-3)[Gal(b1-4)GlcNAc(b1-3)Gal(b1-4)GlcNAc(b1-6)]GalNAc
# Outline: (§1)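 Glycan array data came from 3228 arrays in the Consortium for Functional Glycomics database, and only arrays with an available protein sequence were kept. Glycan names were put into IUPAC-condensed notation, and columns mapping to the same glycan were averaged. The binding signal is a within-array Z-score, averaged across arrays of one protein sequence run at different concentrations or buffers and across linkers. A negative Z-score can be read as non-binding.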
# [2] = biological target: Gal(b1-4)GlcNAc(b1-3)Gal(b1-4)[Fuc(a1-3)]GlcNAc(b1-3)Gal(b1-4)[Fuc(a1-3)]GlcNAc
# Outline: as §1
# [3] = biological target: Gal(b1-4)GlcNAc(b1-3)[Gal(b1-4)GlcNAc(b1-6)]Gal(b1-4)GlcNAc
# Outline: as §1
# Gal3S(b1-3)GalNAc = biological target: Gal3S(b1-3)GalNAc
# Outline: as §1
# [4] = biological target: Gal3S(b1-4)[Fuc(a1-3)]Glc6S
# Outline: as §1
# Gal3S6S(b1-4)GlcNAc = biological target: Gal3S6S(b1-4)GlcNAc
# Outline: as §1
# Gal4S6S(b1-4)GlcNAc = biological target: Gal4S6S(b1-4)GlcNAc
# Outline: as §1
# Gal6S(b1-4)GlcNAc6S = biological target: Gal6S(b1-4)GlcNAc6S
# Outline: as §1
# GalNAc(a1-3)GalNAc = biological target: GalNAc(a1-3)GalNAc
# Outline: as §1
# GalNAc(b1-4)Gal(b1-4)Glc = biological target: GalNAc(b1-4)Gal(b1-4)Glc
# Outline: as §1
# [5] = biological target: GalNAc(b1-4)GlcNAc(b1-2)Man(a1-3)[GalNAc(b1-4)GlcNAc(b1-2)Man(a1-6)]Man(b1-4)GlcNAc(b1-4)GlcNAc
# Outline: as §1
# GalNAc(b1-6)GalNAc = biological target: GalNAc(b1-6)GalNAc
# Outline: as §1
# [6] = biological target: GlcNAc(a1-3)Gal(b1-4)GlcNAc
# Outline: as §1
# [7] = biological target: GlcNAc(a1-4)Gal(b1-4)GlcNAc(b1-3)Gal(b1-4)GlcNAc
# Outline: as §1
# [8] = biological target: GlcNAc(a1-4)Gal(b1-4)GlcNAc(b1-3)Gal(b1-4)GlcNAc(b1-3)Gal(b1-4)GlcNAc
# Outline: as §1
# [9] = biological target: GlcNAc(b1-3)Gal(b1-4)GlcNAc(b1-3)Gal(b1-4)GlcNAc(b1-3)Gal(b1-4)GlcNAc(b1-3)Gal(b1-4)GlcNAc(b1-2)Man(a1-3)[GlcNAc(b1-3)Gal(b1-4)GlcNAc(b1-3)Gal(b1-4)GlcNAc(b1-3)Gal(b1-4)GlcNAc(b1-3)Gal(b1-4)GlcNAc(b1-2)Man(a1-6)]Man(b1-4)GlcNAc(b1-4)[Fuc(a1-6)]GlcNAc
# Outline: as §1
# [10] = biological target: GlcNAc(b1-3)Gal(b1-4)GlcNAc(b1-3)Gal(b1-4)GlcNAc(b1-3)Gal(b1-4)GlcNAc(b1-3)Gal(b1-4)GlcNAc(b1-2)[GlcNAc(b1-3)Gal(b1-4)GlcNAc(b1-3)Gal(b1-4)GlcNAc(b1-3)Gal(b1-4)GlcNAc(b1-3)Gal(b1-4)GlcNAc(b1-6)]Man(a1-6)[GlcNAc(b1-3)Gal(b1-4)GlcNAc(b1-3)Gal(b1-4)GlcNAc(b1-3)Gal(b1-4)GlcNAc(b1-3)Gal(b1-4)GlcNAc(b1-2)Man(a1-3)]Man(b1-4)GlcNAc(b1-4)[Fuc(a1-6)]GlcNAc
# Outline: as §1
# GlcNAc(b1-3)Man = biological target: GlcNAc(b1-3)Man
# Outline: as §1
# [11] = biological target: GlcNAc(b1-4)GlcNAc(b1-4)GlcNAc
# Outline: as §1
# [12] = biological target: Man(a1-3)[Man(a1-6)]Man(a1-6)[Man(a1-2)Man(a1-3)]Man(b1-4)GlcNAc(b1-4)GlcNAc
# Outline: as §1
# [13] = biological target: Man(a1-3)[Man(a1-6)]Man(b1-4)GlcNAc(b1-4)[Fuc(a1-6)]GlcNAc
# Outline: as §1
# [14] = biological target: Neu5Ac(a2-3)Gal(b1-3)GlcNAc6S
# Outline: as §1
# [15] = biological target: Neu5Ac(a2-3)Gal(b1-3)]Neu5Ac(a2-3)Gal(b1-4)]GlcNAc
# Outline: as §1
# [16] = biological target: Neu5Ac(a2-3)Gal(b1-4)GlcNAc(b1-6)[Gal(b1-3)]GalNAc
# Outline: as §1
# Neu5Ac(a2-6)Gal = biological target: Neu5Ac(a2-6)Gal
# Outline: as §1
# [17] = biological target: Neu5Ac(a2-6)Gal(b1-4)GlcNAc(b1-2)Man
# Outline: as §1
# [18] = biological target: Neu5Ac(a2-6)Gal(b1-4)GlcNAc(b1-3)Gal(b1-4)GlcNAc(b1-3)[Neu5Ac(a2-6)Gal(b1-4)GlcNAc(b1-3)Gal(b1-4)GlcNAc(b1-6)]GalNAc
# Outline: as §1
# [19] = biological target: Neu5Ac(a2-6)Gal(b1-4)GlcNAc(b1-3)Gal(b1-4)[Fuc(a1-3)]GlcNAc(b1-3)Gal(b1-4)[Fuc(a1-3)]GlcNAc
# Outline: as §1
# [20] = biological target: Neu5Ac(a2-6)GalNAc(b1-4)GlcNAc6S
# Outline: as §1
# [21] = biological target: Neu5Ac(a2-8)Neu5Ac(a2-3)Gal(b1-3)GalNAc(b1-4)[Neu5Ac(a2-3)]Gal(b1-4)Glc
# Outline: as §1
# [22] = biological target: Neu5Ac(a2-8)Neu5Ac(a2-3)[Gal(b1-3)GalNAc(b1-4)]Gal(b1-4)Glc
# Outline: as §1
# [23] = biological target: Neu5Ac(a2-8)Neu5Ac(a2-8)Neu5Ac(a2-3)[GalNAc(b1-4)]Gal(b1-4)Glc
# Outline: as §1
# Neu5Gc(a2-6)GalNAc = biological target: Neu5Gc(a2-6)GalNAc
# Outline: as §1
binder,measurement,setting,value
B1,glycan array binding signal (z-score),[1],2.55
same,glycan array binding signal (z-score),[2],-0.579
same,glycan array binding signal (z-score),[3],0.003
same,glycan array binding signal (z-score),Gal3S(b1-3)GalNAc,-0.232
same,glycan array binding signal (z-score),[4],1.6
same,glycan array binding signal (z-score),Gal3S6S(b1-4)GlcNAc,2.68
same,glycan array binding signal (z-score),Gal4S6S(b1-4)GlcNAc,1.06
same,glycan array binding signal (z-score),Gal6S(b1-4)GlcNAc6S,10.9
same,glycan array binding signal (z-score),GalNAc(a1-3)GalNAc,0.722
same,glycan array binding signal (z-score),GalNAc(b1-4)Gal(b1-4)Glc,0.754
same,glycan array binding signal (z-score),[5],1.11
same,glycan array binding signal (z-score),GalNAc(b1-6)GalNAc,0.649
same,glycan array binding signal (z-score),[6],-0.409
same,glycan array binding signal (z-score),[7],0.024
same,glycan array binding signal (z-score),[8],-0.64
same,glycan array binding signal (z-score),[9],0.489
same,glycan array binding signal (z-score),[10],0.337
same,glycan array binding signal (z-score),GlcNAc(b1-3)Man,-0.859
same,glycan array binding signal (z-score),[11],0.36
same,glycan array binding signal (z-score),[12],0.04
same,glycan array binding signal (z-score),[13],-0.736
same,glycan array binding signal (z-score),[14],-0.064
same,glycan array binding signal (z-score),[15],0.197
same,glycan array binding signal (z-score),[16],0.933
same,glycan array binding signal (z-score),Neu5Ac(a2-6)Gal,0.425
same,glycan array binding signal (z-score),[17],0.054
same,glycan array binding signal (z-score),[18],3.67
same,glycan array binding signal (z-score),[19],1.65
same,glycan array binding signal (z-score),[20],0.733
same,glycan array binding signal (z-score),[21],-0.032
same,glycan array binding signal (z-score),[22],0.215
same,glycan array binding signal (z-score),[23],-0.436
same,glycan array binding signal (z-score),Neu5Gc(a2-6)GalNAc,-0.701
